Data reported in PubChem BioAssay AID463173 (ICCB-Longwood Screening Facility, Harvard Medical School, 2010).
About 4,300 (8.3%) of roughly 52,000 compounds were called active. No stated cut-off is given here; in the data, active means survival mostly below about 52% (no sharp cut-off); inactive means mostly above about 56%. For the sample, actives were picked, then their nearest neighbours and some compounds at random.

System: DeltatarO mutant
Assay: S. aureus survival, RN4220 and DeltatarO strains – OD600, teichoic acid synthesis inhibitors, primary screen (AID 463173)
Details: S. aureus RN4220 wild type/DeltatarO growth, OD600, 18 h, stronger effect = lower value, screened at 18.75 µg/mL (by protocol)

SMILES | survival
CN1C(=O)Cc2cc(S(=O)(=O)N3CCN(c4ccccc4F)CC3)ccc21 | 107% (inactive)
O=C(Nc1ccccc1C(=O)OCc1cc(=O)n2c3c(sc2n1)CCCC3)c1ccc(F)cc1 | 106% (inactive)
COc1cc(NC(=O)N(Cc2ccco2)C2CCN(C(C)=O)CC2)cc(OC)c1OC | 134% (inactive)
CCOc1ccc(-c2noc(CSc3nnc(-c4ccccc4)n3-c3ccccc3)n2)cc1 | 66% (inactive)
COc1ccc(S(=O)(=O)N(C)C2CCCCC2)cc1 | 85% (inactive)
Cc1ccc(C)c(N2CCN(C(c3ccccc3)c3nnc(-c4ccccc4)o3)CC2)c1 (stereo unspecified) | -5% (active)
Cc1cc2ncn(CCCCOc3ccccc3)c2cc1C | -4% (active)
CCOc1ccccc1NC(=O)C1CCN(S(=O)(=O)c2c(C)noc2/C=C/c2ccco2)CC1 | 72% (inactive)
O=C(NC1CCCCC1)C(c1ccc(O)c(O)c1)N(C(=O)Cn1nnc2ccccc21)C1CCCCC1 (stereo unspecified) | 99% (inactive)
Cc1ccc(CNC(=O)CSC2=Nc3ccccc3C3=NC(C)C(=O)N23)cc1 (stereo unspecified) | 71% (inactive)
COc1ccc(NC(=O)C2=C(C)Nc3ncnn3C2c2cccn2C)cc1 (stereo unspecified) | 89% (inactive)
Cc1ccc(CNC(=O)c2nnn(Cc3ccc(F)cc3)c2N)cc1 | 91% (inactive)
COc1cc(C(=O)NCc2nc(-c3ccc(Cl)cc3)no2)cc(OC)c1OC | 59% (inactive)
CC(C)(C)OC(=O)N1CC=C2C(C1)C(c1cccc(F)c1)C(C#N)=C(N)C2(C#N)C#N (stereo unspecified) | 79% (inactive)
Cc1ccc(Cn2c(CO)cnc2SCC(=O)Nc2ccc(C)c(Cl)c2)cc1 | -5% (active)
Cc1oc2ncn(C)c(=O)c2c1C(=O)NCCCN(Cc1ccccc1)C(C)C | 72% (inactive)
Cc1ccc(-n2c(SCC(N)=O)nc3c(oc4ccccc43)c2=O)cc1 | 69% (inactive)
Cc1ccc(C(CC(=O)Nc2ccc(F)c(Cl)c2)N2Cc3ccccc3C2=O)cc1 (stereo unspecified) | 88% (inactive)
CCc1ccc(-c2nn(CC(=O)NC3CCCC3)c3c2cnc2ccc(F)cc23)cc1 | 105% (inactive)
Cc1ccc(CNC(=O)CN2CCN(Cc3ccc(F)cc3Cl)C2=O)cc1 | 79% (inactive)
COc1ccc(-c2nsc(NC(=O)C(C)Oc3ccc(Cl)c(C)c3)n2)cc1 (stereo unspecified) | 45% (active)
COc1cc(OC)c(NC(=O)N2CC=C(c3c[nH]c4ccccc34)CC2)cc1Cl | 75% (inactive)
CCc1cccc(C)c1NC(=O)CCn1c(=O)c2cccn2c2ccccc21 | 58% (inactive)
CCOc1ccccc1CNC(=O)c1ccc(NC(=O)N2CCSc3ncccc32)cc1 | 79% (inactive)
COc1ccc(-n2nnc(-c3nsc(NC(=O)c4ccc(C)c(C)c4)n3)c2C)cc1Cl | 126% (inactive)
COc1ccc(-c2cc(C(=O)NCCc3ccc(OC)c(OC)c3)c3ccccc3n2)cc1 | 48% (active)

SMILES | survival
Nc1nonc1-c1nc2ccccc2n1CC(=O)Nc1ccccc1C(=O)O | 45% (active)
COC(=O)c1ccccc1NC(=O)c1nc(S(=O)(=O)Cc2cccc(C)c2)ncc1Cl | 39% (active)
COc1cc(-c2noc(-c3ccc(N4CCOCC4)c([N+](=O)[O-])c3)n2)cc(OC)c1OC | 66% (inactive)
COc1ccc(CCNc2nc3ccccc3c3nc(-c4cccc(C)c4)nn23)cc1OC | 20% (active)
O=C(CSc1nnc(NC(=O)Nc2ccccc2)s1)Nc1cccc(F)c1 | 73% (inactive)
O=C(CS(=O)(=O)c1cccc2nsnc12)Nc1ccc(F)cc1 | 97% (inactive)
O=C(Cn1c(=O)n(-c2ccccc2)c(=O)c2ccc(C(=O)NCc3ccc4c(c3)OCO4)cc21)Nc1ccc(Br)cc1F | 117% (inactive)
CCC1CN(C(=O)Nc2cccc3c2CCCC3)c2ccccc2O1 (stereo unspecified) | 56% (inactive)
CC(=O)Nc1nonc1-c1nnc(SCc2ccc(F)cc2)n1C | 44% (inactive)
Cc1cc(C)c(NC(=O)Cc2csc(C)n2)c(Cl)c1 | 48% (inactive)
Cc1cccc(OCCn2c(-c3ccc(Cl)cc3)nc3ccccc3c2=O)c1C | 77% (inactive)
CCS(=O)(=O)N1CC(=O)N(c2cc(C)cc(C)c2)C(C)(C(=O)NC2CCCCC2)C1 (stereo unspecified) | 92% (inactive)
CCN1CCN(Cc2c(O)ccc3c(=O)c(Oc4ccccc4Cl)c(C(F)(F)F)oc23)CC1 | 90% (inactive)
CCCc1nc2sc3c(c2c(=O)n1N)CCCC3 | 97% (inactive)
COc1ccc(Nc2ncc3c(n2)CCN(Cc2ccccc2C)C3)c(OC)c1 | 91% (inactive)
COc1ccc(-c2cc(C)no2)cc1S(=O)(=O)N1CCOc2ccc(Cl)cc21 | 92% (inactive)
COc1cc(C(=O)Nc2ccc(NC(=O)c3ccc(C(C)(C)C)cc3)cc2)cc(OC)c1OC | 132% (inactive)
CCOC(=O)c1c(-c2ccccc2)oc2ccc(NS(=O)(=O)c3ccccc3)cc12 | 35% (active)
Cc1ccn2c(Nc3c(C)cccc3C)c(-c3ccc(Cl)s3)nc2c1 | 37% (active)
CCCc1nnc(NC(=O)c2cc(=O)c3cc(C)c(C)cc3o2)s1 | 35% (active)
COc1ccc(Cl)cc1NC(=O)Cn1cnc2sc(C)c(S(=O)(=O)N3CCN(c4ccccc4OC)CC3)c2c1=O | 79% (inactive)
COCCOC(=O)c1c(C)oc2c1cc(NS(=O)(=O)c1ccc(Cl)c(C)c1)c1ccccc12 | 44% (active)
COc1cccc(N2CCN(C(=O)Cn3c(-c4cccs4)cc4ccccc43)CC2)c1 | 104% (inactive)
CCOc1ccc(NC(=O)c2cnn3c2NC(c2cccc(OC)c2)=CC3c2ccccc2)cc1 (stereo unspecified) | 49% (inactive)
Cc1[nH]n(-c2ccccc2)c(=O)c1C(c1cc(Cl)ccc1O)c1c(C)[nH]n(-c2ccccc2)c1=O | 49% (inactive)
O=C(c1ccccc1)n1nc(-c2ccco2)nc1NCc1cccs1 | 81% (inactive)

SMILES | survival
Cc1cccc(CN2C(=O)c3ccccc3S(=O)(=O)c3ccc(C(=O)NC4CCCCC4)cc32)c1 | 79% (inactive)
O=S(=O)(c1ccc(Cl)cc1)c1nc(-c2ccccc2)oc1N1CCN(c2ccccc2)CC1 | 86% (inactive)
COCCNC(=O)CCC(=O)N1Cc2cccc(OC)c2Oc2ncccc21 | 89% (inactive)
COc1ccc(-c2[nH]c3c(c2-c2c(-n4cccc4)n(C)c(=O)[nH]c2=O)c(=O)[nH]c(=O)n3C)cc1F | 63% (inactive)
CCN1CCCC1CNCC(=O)NC1(C)C2CCC(C2)C1(C)C (stereo unspecified) | 100% (inactive)
Ic1ccc(Nc2nc3nonc3nc2N/N=C\c2ccco2)cc1 | 53% (inactive)
COc1ccc(NC(=O)c2oc3ccccc3c2NC(=O)c2cc3ccccc3o2)cc1 | 89% (inactive)
COc1ccc(Nc2nc(N)nc(CSc3nc4cc(OC)ccc4s3)n2)cc1 | 41% (active)
CC(CNc1nc2ccccc2c2nc(-c3ccccc3)nn12)c1ccccc1 (stereo unspecified) | 121% (inactive)
Cc1cccc(C(=O)Nc2ccc(OCc3cc(=O)n4ccc(C)cc4n3)cc2)c1 | 81% (inactive)
CCOc1ccc(-c2nnc(SCC(=O)NC3CCCC3)nc2-c2ccc(OCC)c(OC)c2)cc1OC | 71% (inactive)
CCCN(Cc1cccs1)C(=O)Nc1ccc(F)c(Cl)c1 | 58% (inactive)
CCOC(=O)C1CCC(CN(Cc2ccc(OC)cc2)S(=O)(=O)c2ccc(F)c(C(=O)Nc3cc(Cl)ccc3OC)c2)CC1 (stereo unspecified) | 83% (inactive)
CCOc1ccc(CCNC(=O)CCc2c(C)nc3c(-c4ccccc4)c(C)nn3c2C)cc1OCC | 70% (inactive)
COc1ccc(NC(=O)CC2C(=O)N(c3cccc(C)c3)C(=O)N2C2CCCCC2)cc1 (stereo unspecified) | 69% (inactive)
COc1ccc(CCCc2nnc(SCC(=O)Nc3ccc(Cl)cc3)o2)cc1 | 92% (inactive)
CCn1c(=O)cc(SCC(=O)NCc2cccc(Cl)c2)c2ccccc21 | 38% (active)
COc1ccc(CCN2C(=O)N(c3ccc(F)cc3)C(=O)C2CC(=O)Nc2ccc(F)c(F)c2)cc1 (stereo unspecified) | 61% (inactive)
COc1ccc(S(=O)(=O)N(CC(=O)NCCSCc2ccccc2)c2ccc(C)cc2)cc1 | 54% (inactive)
Cc1ccc(CNC(=O)c2cnn3c(C)c(Cc4c(F)cccc4Cl)c(C)nc23)cc1 | 70% (inactive)
CCOC(=O)C1CCN(c2nc3c(S(=O)(=O)c4ccc(Br)cc4)nnn3c3ccsc23)CC1 | 76% (inactive)
Fc1ccc(C(NCCc2ccccc2)c2nnc(-c3ccccc3Cl)o2)cc1 (stereo unspecified) | 104% (inactive)
Cc1nc2c(C(=O)NCCc3ccc(Cl)cc3)c[nH]n2c(=O)c1Cc1ccccc1F | -12% (active)
CCc1ccc2[nH]cc(S(=O)(=O)c3ccc(C(C)C)cc3)c(=O)c2c1 | 62% (inactive)
CC1(C)CC2(CC(C)(C)NC(=O)N2)NC(=O)N1 | 89% (inactive)
CC(=O)Nc1nonc1-c1nnc(SCC(=O)Nc2cc(C)ccc2C)n1-c1ccccc1 | 104% (inactive)

SMILES | survival
CCOc1ccc(-c2nonc2NC(=O)c2oc3ccc(F)cc3c2C)cc1 | 117% (inactive)
CCC(=O)N1CCc2cc(CNC(=O)C(CC)c3ccccc3)ccc21 (stereo unspecified) | 92% (inactive)
COc1ccc(-n2c3c(cc(-c4nc(-c5ccc(Cl)cc5)cs4)c2=O)C(=O)CC(C)(C)C3)cc1Cl | 79% (inactive)
O=C(NCCc1ccccc1)c1ccc2c(c1)N(Cc1ccccc1Cl)C(=O)c1ccccc1S2 | 94% (inactive)
CC(=O)c1ccc(N2CCN(C(=O)c3ccc(Cn4c(=O)[nH]c5ccccc5c4=O)cc3)CC2)cc1 | 100% (inactive)
COc1ccc(-n2c(=O)c3ccccc3n(Cc3ccccc3Cl)c2=O)cc1 | 110% (inactive)
CC(C)OC(=O)CSc1nnc(-c2ccc(O)cc2)o1 | 72% (inactive)
O=c1oc2ccccc2cc1-c1cn2cc(Cc3ccc(F)cc3)sc2n1 | 128% (inactive)
O=C(CSc1oc(-c2ccccc2)nc1S(=O)(=O)c1ccc(Cl)cc1)Nc1ccc(F)cc1 | 162% (inactive)
Cc1oc(-c2ccccc2F)nc1CSc1nnc(C)n2c1cc1occc12 | 74% (inactive)
Cc1ccccc1Cn1nnc2c(=O)[nH]c(C3CCN(C(=O)c4ccccc4Cl)CC3)nc21 | 17% (active)
CC1=C(c2ccc(Cl)cc2)S(=O)(=O)N=C1N1CCN(c2cccc(C(F)(F)F)c2)CC1 | 71% (inactive)
COc1ccc(CNC(=O)c2oc3c(c2C)-c2nn(Cc4ccccc4Cl)cc2CC3)cc1 | 89% (inactive)
Cc1ccccc1NS(=O)(=O)c1ccc(Br)s1 | 109% (inactive)
CC(C)c1ccc2c(c1)NC(c1ccncc1)=NC(c1cccs1)=N2 | 72% (inactive)
COc1ccc(OCc2nc(-c3ccc(OC)c(OC)c3)no2)cc1 | 61% (inactive)
COc1ccc(Oc2nc3c(c(=O)n(C)c(=O)n3C)n2Cc2ccccc2Cl)cc1 | 54% (inactive)
Cc1ccccc1OCc1nnc(SCC(=O)N(Cc2ccccc2)C(C)(C)C)o1 | 59% (active)
COc1ccccc1OC(C)C(=O)Nc1cccc(-c2nc3ccccc3s2)c1 (stereo unspecified) | 37% (active)
Cn1c(=O)c2cc(C(=O)N3CCN(c4cccc(C(F)(F)F)c4)CC3)sc2c2ccccc21 | 92% (inactive)
O=C(Cn1nc(-c2ccccc2)c2cnc3ccccc3c21)Nc1ccccc1 | 76% (inactive)
CCN1CCc2c(sc(NC(=O)c3ccc(S(=O)(=O)N(CCOC)CCOC)cc3)c2C(N)=O)C1 | 69% (inactive)
CC(C)(C)c1ccc(CSc2n[nH]c(=O)[nH]c2=O)cc1 | 98% (inactive)
